Data published in the supplement of paper PMC11732987, “Enantioselective OTUD7B fragment discovery through chemoproteomics screening and high-throughput optimisation” (Communications Chemistry, 2025).

Experiments:
Test in all cases: log2 ratio of Biotin-Ahx-Ub-VS probe labelling (fragment/DMSO); higher = less target engagement (more negative = stronger competition), active = hit call of the paper (q ≤ 0.05, log2 ratio ≤ -1)
Conditions in all cases: compound concentration: 200 uM; treatment time: 3 h
[1] = target: T1, USP42 (UniProt Q9H9J4)
T1 sequence (whole entry): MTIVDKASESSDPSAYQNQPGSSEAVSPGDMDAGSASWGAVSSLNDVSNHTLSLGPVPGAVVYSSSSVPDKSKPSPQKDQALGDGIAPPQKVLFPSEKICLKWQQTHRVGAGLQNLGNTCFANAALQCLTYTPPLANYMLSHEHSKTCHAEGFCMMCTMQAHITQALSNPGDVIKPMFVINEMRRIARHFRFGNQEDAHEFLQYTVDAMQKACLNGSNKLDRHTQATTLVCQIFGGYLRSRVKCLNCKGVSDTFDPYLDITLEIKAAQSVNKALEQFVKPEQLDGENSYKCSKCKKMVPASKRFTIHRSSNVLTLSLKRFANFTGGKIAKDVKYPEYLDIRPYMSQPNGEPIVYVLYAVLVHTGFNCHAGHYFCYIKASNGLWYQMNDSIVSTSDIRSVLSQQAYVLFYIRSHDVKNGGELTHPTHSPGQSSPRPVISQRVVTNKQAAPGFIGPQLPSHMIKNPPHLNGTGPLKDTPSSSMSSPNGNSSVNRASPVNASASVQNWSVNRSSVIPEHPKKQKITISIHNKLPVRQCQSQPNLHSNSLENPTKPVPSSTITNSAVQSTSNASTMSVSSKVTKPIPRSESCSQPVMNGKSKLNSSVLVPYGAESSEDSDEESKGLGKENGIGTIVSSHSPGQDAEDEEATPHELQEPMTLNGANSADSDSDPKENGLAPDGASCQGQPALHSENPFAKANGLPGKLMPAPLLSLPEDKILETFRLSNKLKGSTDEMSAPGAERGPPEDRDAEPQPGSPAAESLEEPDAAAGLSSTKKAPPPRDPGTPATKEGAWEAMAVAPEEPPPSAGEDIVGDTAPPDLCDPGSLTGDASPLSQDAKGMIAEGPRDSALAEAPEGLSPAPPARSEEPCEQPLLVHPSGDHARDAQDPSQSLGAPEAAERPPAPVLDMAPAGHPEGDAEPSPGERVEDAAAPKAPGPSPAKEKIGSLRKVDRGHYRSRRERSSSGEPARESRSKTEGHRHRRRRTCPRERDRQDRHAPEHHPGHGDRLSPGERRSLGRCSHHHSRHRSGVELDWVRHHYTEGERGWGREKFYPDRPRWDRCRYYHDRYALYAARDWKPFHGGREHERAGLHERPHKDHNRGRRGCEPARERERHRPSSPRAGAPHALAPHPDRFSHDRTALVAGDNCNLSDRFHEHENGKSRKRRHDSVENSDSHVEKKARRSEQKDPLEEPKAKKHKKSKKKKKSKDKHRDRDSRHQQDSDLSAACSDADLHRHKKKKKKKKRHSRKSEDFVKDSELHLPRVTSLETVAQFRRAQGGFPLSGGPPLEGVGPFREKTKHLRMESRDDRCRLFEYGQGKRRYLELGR
Summary of the method: (§1)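 Global-median-normalised Spectronaut label-free quantities were compared by unpaired t-test, and values are average log2 ratios of fragment over vehicle. Only proteins with ≥2 unique peptides were used. HEK293T lysate (495 µg per sample) was treated in triplicate with fragment at 200 µM or vehicle for 3 h and then with Biotin-Ahx-Ub-VS at 0.5 µM final for 1 h. Labelled DUBs were then NeutrAvidin-enriched, digested with LysC and trypsin, and run by diaPASEF LC-MS/MS.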

[2] = target: USP46 (UniProt P62068)
USP46, sequence (P62068 whole entry): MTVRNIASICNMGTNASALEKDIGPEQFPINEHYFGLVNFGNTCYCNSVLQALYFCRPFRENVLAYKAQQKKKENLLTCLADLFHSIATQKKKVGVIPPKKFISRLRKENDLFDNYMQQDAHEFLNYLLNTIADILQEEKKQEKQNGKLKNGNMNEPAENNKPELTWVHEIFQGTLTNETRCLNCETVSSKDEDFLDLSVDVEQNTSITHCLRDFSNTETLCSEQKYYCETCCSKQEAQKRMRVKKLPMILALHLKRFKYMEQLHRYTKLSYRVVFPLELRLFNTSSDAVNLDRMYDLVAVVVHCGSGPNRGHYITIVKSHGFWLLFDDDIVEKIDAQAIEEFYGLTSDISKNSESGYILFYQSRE
Summary of the method: as §1

[3] = target: T2, USP47 (UniProt Q96K76)
T2 sequence (whole entry): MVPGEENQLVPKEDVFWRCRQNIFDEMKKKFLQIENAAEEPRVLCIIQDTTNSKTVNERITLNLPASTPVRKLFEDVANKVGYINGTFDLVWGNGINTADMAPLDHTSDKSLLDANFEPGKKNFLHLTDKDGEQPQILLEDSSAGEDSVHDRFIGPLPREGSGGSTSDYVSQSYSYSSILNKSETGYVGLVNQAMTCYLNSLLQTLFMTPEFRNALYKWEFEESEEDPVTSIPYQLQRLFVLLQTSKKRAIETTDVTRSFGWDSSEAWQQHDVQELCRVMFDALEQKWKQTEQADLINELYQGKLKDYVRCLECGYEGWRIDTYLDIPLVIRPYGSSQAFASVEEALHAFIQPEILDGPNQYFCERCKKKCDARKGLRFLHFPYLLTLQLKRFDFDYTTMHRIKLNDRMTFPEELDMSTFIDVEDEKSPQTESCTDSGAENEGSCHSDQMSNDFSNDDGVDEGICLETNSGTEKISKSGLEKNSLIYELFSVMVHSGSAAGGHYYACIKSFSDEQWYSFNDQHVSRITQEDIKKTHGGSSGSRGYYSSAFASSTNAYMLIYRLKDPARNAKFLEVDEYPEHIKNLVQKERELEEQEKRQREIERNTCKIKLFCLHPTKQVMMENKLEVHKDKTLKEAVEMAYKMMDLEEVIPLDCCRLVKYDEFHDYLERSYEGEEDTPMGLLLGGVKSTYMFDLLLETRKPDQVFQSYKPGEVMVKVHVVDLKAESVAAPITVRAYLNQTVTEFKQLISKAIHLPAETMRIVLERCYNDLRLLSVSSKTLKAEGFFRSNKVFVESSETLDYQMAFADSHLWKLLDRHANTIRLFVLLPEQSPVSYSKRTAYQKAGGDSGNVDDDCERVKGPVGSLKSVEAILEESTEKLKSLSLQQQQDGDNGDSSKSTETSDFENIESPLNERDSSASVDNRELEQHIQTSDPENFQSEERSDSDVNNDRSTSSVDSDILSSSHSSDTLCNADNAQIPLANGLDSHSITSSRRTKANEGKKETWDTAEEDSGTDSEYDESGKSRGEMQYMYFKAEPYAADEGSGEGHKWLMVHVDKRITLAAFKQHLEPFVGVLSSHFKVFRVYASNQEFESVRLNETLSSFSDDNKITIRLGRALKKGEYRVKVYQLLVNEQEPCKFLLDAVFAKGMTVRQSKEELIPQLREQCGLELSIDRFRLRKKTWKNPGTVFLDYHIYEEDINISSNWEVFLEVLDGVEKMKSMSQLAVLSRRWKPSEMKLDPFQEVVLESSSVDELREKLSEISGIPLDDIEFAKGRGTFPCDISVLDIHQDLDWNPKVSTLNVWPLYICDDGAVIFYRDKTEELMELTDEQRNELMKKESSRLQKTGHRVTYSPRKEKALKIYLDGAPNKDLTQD
Summary of the method: as §1

[4] = target: T3, USP48 (UniProt Q86UV5)
T3 sequence (whole entry): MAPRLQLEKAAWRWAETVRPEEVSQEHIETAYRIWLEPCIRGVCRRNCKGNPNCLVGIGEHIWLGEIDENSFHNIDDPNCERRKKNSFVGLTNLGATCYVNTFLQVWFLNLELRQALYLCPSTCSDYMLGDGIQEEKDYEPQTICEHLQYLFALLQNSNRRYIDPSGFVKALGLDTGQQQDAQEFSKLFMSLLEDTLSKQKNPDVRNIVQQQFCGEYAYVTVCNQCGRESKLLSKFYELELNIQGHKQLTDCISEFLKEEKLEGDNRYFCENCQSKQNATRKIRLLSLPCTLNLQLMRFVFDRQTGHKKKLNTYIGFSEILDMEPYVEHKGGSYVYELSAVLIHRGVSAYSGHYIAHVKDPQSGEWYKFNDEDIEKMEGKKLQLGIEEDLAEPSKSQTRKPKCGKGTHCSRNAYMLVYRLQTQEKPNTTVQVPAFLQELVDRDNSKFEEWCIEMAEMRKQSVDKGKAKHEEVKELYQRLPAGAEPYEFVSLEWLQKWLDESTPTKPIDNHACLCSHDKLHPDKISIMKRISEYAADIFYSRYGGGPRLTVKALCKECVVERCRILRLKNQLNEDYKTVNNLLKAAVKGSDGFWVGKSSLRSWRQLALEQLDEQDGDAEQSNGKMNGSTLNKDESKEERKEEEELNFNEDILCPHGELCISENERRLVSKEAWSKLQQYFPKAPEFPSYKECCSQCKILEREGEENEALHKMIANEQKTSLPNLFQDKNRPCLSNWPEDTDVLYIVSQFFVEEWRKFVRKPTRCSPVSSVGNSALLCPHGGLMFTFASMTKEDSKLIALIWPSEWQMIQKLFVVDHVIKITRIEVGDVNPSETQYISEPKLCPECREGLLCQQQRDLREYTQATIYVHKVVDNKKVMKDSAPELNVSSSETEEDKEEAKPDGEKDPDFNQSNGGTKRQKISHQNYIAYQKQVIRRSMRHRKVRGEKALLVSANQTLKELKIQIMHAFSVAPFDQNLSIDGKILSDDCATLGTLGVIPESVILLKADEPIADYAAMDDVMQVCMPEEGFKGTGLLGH
Summary of the method: as §1

[5] = target: T4, USP5 (UniProt P45974)
T4 sequence (whole entry): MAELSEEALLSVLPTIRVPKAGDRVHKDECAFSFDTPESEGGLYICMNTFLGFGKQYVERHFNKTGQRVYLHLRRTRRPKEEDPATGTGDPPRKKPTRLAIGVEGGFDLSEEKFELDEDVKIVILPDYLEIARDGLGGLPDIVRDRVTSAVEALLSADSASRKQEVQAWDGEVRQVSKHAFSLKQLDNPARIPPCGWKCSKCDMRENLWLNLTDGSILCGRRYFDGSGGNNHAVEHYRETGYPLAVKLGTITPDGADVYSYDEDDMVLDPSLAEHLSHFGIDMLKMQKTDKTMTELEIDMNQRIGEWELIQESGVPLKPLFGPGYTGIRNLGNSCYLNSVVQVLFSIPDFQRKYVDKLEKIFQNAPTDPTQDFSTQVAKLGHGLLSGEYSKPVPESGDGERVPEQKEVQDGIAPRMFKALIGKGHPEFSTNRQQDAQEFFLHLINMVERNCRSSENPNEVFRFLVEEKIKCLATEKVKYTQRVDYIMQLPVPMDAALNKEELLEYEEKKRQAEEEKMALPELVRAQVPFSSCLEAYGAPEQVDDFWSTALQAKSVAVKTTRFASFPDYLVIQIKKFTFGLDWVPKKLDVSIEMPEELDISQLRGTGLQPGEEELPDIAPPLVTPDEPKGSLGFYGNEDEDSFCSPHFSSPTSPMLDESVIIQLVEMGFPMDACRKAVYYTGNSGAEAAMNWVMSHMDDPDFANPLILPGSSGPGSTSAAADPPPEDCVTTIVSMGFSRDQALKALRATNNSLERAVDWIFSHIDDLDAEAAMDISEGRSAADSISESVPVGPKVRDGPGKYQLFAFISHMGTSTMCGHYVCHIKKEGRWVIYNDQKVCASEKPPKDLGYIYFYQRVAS
Summary of the method: as §1

[6] = target: USP54 (UniProt Q70EL1)
USP54, sequence (Q70EL1 whole entry): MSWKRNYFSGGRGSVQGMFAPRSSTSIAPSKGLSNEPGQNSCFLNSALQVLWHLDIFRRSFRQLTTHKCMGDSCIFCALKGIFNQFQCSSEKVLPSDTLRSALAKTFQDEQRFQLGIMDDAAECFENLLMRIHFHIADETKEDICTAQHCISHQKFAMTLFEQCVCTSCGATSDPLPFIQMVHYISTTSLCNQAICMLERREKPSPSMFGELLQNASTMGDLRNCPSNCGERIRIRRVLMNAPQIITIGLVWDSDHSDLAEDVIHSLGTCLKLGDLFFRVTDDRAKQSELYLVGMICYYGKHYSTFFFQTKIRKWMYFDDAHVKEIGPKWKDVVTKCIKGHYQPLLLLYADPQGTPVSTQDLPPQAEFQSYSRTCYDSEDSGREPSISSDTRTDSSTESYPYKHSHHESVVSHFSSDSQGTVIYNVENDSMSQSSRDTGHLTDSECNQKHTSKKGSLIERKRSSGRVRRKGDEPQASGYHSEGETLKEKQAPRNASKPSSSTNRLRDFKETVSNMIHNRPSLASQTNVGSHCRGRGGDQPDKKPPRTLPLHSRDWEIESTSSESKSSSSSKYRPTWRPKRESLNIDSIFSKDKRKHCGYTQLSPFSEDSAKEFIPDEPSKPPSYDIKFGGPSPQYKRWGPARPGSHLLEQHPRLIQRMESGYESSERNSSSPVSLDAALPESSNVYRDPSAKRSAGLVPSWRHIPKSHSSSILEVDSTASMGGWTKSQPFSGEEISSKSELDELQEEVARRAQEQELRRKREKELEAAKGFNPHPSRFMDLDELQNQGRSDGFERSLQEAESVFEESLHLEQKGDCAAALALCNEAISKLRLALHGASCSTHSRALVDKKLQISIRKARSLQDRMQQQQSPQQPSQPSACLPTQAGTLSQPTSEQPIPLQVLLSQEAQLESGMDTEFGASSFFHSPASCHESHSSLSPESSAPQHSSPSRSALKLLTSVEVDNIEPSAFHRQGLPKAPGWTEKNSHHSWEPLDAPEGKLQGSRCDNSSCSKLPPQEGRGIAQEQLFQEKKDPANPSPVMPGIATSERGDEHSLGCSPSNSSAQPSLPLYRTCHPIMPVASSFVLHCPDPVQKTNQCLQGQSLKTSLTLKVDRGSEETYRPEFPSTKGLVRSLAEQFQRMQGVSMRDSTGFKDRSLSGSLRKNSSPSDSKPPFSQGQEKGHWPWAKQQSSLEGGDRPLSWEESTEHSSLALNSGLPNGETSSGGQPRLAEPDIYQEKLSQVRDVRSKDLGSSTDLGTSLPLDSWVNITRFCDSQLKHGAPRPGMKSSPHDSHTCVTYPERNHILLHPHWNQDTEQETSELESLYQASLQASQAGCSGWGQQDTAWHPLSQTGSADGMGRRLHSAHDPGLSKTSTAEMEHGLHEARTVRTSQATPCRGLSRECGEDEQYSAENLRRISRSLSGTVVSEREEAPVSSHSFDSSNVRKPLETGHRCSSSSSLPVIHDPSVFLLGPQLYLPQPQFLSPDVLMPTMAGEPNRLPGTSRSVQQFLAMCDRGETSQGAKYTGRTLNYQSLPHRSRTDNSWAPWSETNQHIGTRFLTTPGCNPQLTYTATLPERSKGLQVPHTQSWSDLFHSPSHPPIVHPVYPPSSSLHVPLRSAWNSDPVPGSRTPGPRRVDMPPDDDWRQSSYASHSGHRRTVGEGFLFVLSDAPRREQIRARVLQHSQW
Summary of the method: as §1

[7] = target: USP7 (UniProt Q93009)
USP7, sequence (Q93009 whole entry, looked up): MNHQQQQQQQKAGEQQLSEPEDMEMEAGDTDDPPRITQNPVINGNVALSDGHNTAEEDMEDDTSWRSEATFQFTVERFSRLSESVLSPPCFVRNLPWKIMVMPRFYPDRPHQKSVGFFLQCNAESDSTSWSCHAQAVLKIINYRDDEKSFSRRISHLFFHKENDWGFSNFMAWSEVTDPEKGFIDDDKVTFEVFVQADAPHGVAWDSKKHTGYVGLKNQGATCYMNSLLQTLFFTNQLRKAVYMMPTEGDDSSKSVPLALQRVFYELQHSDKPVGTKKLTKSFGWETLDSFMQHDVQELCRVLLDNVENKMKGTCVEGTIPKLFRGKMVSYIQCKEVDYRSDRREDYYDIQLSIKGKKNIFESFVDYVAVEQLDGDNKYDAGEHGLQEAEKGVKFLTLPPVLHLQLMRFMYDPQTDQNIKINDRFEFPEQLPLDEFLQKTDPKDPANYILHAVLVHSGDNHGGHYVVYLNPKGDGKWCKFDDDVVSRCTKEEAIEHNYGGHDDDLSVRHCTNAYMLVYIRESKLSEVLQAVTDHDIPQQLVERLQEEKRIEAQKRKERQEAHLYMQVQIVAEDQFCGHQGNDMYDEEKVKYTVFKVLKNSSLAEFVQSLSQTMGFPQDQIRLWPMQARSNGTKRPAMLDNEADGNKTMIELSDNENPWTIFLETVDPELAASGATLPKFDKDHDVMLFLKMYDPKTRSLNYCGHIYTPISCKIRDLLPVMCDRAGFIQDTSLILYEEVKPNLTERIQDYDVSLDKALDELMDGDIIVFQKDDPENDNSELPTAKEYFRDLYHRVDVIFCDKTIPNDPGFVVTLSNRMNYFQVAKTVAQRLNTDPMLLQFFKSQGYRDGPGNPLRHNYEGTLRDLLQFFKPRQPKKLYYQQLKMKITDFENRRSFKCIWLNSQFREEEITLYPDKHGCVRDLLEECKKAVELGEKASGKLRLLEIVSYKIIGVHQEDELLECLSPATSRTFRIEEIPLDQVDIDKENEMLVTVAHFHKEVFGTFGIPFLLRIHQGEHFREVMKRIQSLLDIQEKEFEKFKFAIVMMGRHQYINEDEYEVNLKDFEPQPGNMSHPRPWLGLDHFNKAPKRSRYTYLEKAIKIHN
Summary of the method: as §1

[8] = target: T5, USP8 (UniProt P40818)
T5 sequence (whole entry): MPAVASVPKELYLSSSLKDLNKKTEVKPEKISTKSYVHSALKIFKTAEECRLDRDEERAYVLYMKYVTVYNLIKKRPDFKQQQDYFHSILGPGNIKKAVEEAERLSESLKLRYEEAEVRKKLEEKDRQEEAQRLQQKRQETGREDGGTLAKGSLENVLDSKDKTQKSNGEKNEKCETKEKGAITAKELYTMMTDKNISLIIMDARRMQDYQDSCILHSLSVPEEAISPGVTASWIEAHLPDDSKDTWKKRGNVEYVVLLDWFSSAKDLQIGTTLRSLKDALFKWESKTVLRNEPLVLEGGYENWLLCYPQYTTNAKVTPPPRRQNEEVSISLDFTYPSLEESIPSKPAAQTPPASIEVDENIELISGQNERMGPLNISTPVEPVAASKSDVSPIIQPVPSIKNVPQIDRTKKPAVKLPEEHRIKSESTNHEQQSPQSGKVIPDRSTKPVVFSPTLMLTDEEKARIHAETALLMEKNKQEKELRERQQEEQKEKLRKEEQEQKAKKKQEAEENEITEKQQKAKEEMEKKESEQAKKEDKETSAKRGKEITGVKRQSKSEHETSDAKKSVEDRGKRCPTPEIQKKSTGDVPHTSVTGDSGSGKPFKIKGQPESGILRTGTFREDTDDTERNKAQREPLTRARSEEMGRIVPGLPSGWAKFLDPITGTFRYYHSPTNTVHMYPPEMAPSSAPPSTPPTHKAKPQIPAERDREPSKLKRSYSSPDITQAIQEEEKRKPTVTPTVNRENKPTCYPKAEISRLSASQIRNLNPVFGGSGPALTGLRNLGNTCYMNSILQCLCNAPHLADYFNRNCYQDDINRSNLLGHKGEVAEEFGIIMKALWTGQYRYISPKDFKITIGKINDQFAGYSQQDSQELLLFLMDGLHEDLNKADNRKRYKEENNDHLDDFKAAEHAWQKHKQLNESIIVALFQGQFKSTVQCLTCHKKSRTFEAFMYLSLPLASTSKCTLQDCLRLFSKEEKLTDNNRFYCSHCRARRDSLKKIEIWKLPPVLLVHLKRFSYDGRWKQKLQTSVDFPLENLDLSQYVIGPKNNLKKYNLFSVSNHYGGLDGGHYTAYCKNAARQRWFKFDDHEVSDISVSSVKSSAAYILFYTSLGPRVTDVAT
Summary of the method: as §1

[9] = target: USP9X (UniProt Q93008)
Summary of the method: as §1

[10] = target: UniProt O00487
UniProt O00487, sequence (O00487 whole entry): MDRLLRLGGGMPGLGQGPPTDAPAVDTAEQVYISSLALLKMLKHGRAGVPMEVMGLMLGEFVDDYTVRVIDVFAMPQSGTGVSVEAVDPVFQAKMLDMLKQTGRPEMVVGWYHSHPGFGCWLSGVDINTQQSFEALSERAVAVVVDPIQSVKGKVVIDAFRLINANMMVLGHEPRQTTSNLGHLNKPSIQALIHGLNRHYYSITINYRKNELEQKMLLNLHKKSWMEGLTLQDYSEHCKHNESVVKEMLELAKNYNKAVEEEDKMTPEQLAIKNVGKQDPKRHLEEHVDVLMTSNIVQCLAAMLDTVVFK
Summary of the method: as §1

Measured: log2 ratio of Biotin-Ahx-Ub-VS probe labelling

Cl.O=C(CCl)N1CCc2ncncc2C1
inactive: [1] 0.0472 | [2] -0.292 | [3] -0.409 | [4] -0.0378 | [5] -0.0354 | [6] 0.253 | [7] -0.411 | [8] -0.218 | [9] -0.425 | [10] -0.0759

CS(=O)(=O)c1ccc(NC(=O)CCl)cc1
inactive: [1] 0.0549 | [2] 0.119 | [3] -0.0487 | [4] -0.946 | [5] 0.0085 | [6] 0.431 | [7] -0.156 | [8] 0.012 | [9] -0.388 | [10] -0.115

Cc1ccc(CNC(=O)CCl)nc1C.Cl
inactive: [1] 0.369 | [2] 0.12 | [3] 0.076 | [4] -0.13 | [5] -0.461 | [6] -0.18 | [7] -0.299 | [8] -0.217 | [9] 0.0101 | [10] -0.156

Cc1ccn2cc(CNC(=O)CCl)nc2c1.Cl
inactive: [1] 0.192 | [2] -0.0106 | [3] -0.5 | [4] -0.153 | [5] 0.0336 | [6] 0.581 | [7] -0.341 | [8] -0.325 | [9] -0.141 | [10] -0.0788
